Our source for the cell viability and kynurenine production values is the supplement of paper PMC13094657.

Each structure is given as a SMILES string. ± gives the standard deviation of the averaged measurements.

Assay [1] has as its system MDA-MB-231. Kind of assay: cell viability relative to vehicle unstimulated control (fraction); higher = more viable cells. As to conditions: pre-treatment time: 18 h then 24 h IFNg/TNF.
The test system of assay [2] is MDA-MB-231. The assay can be described thus: kynurenine production, fold change vs DMSO IFNg/TNF control; higher = more kynurenine produced (less inhibition). The conditions noted are these: pre-treatment time: 18 h then 24 h IFNg/TNF. The gist of the method:
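In 96-well plates, MDA-MB-231 cells (7 × 10^4/well) were given 24 h to settle, pre-treated for 18 h with each natural product in 0.1% DMSO, and stimulated for 24 h with IFNγ (1 U/ml) and TNF (6.25 ng/ml) at 37°C. Supernatants were processed with trichloroacetic acid and p-dimethylaminobenzaldehyde and read at 492 nm against 0–100 μM standards. In the first screening round, kynurenine production, as fold change over same-plate cytokine-stimulated vehicle wells, was averaged over duplicate plates.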
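For cell viability relative to vehicle unstimulated control in this document: viability of the cells left after supernatant collection, read with Deep Blue dye added for 4 h, as absorbance at 570 nm minus 600 nm.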

In the case of `CC1(C)O[C@H]2CC(=O)OC[C@]23[C@H]2CC[C@@]4(C)[C@H](c5ccoc5)OC(=O)[C@H]5O[C@]54[C@]2(C)C(=O)C[C@@H]13` [Limonin] (compound dose: 10 uM), in the assay on MDA-MB-231 [1], the cell viability was 0.9819 ± 0.0068. Also, the kynurenine production in the assay on MDA-MB-231 [2] was determined as 0.86 ± 0.3.

As to `C[C@@H]1O[C@@H](O[C@H]2[C@H](O[C@H]3CC[C@@]4(C)[C@@H](CC[C@]5(C)[C@@H]4CC=C4[C@@H]6CC(C)(C)CC[C@]6(C(=O)O[C@@H]6O[C@H](CO[C@@H]7O[C@H](CO)[C@@H](O)[C@H](O)[C@H]7O)[C@@H](O)[C@H](O)[C@H]6O)CC[C@]45C)[C@]3(C)CO)OC[C@H](O)[C@@H]2O)[C@H](O)[C@H](O[C@@H]2O[C@H](CO)[C@@H](O)[C@H](O)[C@H]2O)[C@H]1O` [Macranthoidin A] (compound dose: 10 uM), in the assay on MDA-MB-231 [1], the cell viability came out at 0.901 ± 0.011. Moreover, in the assay with MDA-MB-231 [2], the kynurenine production worked out at 1.08 ± 0.014.

As to `C[C@]1(O)C[C@@H](O)[C@]2(O)C=CO[C@@H](O[C@H]3O[C@H](CO)[C@@H](O)[C@H](O)[C@H]3O)[C@@H]21` [Harpagide] (compound dose: 10 uM), in the assay on MDA-MB-231 [1], the cell viability was 1.02 ± 0.016. Besides, in the assay with MDA-MB-231 [2], the kynurenine production came to 0.747 ± 0.068.

Consider `CC(=O)OCC1=C[C@@H]2OC(=O)C3=CO[C@@H](O[C@@H]4O[C@H](CO)[C@@H](O)[C@H](O)[C@H]4O)[C@H]1[C@@H]32` [Asperuloside] (compound dose: 10 uM), for which the cell viability in the assay on MDA-MB-231 [1] was 0.983 ± 0.03. Besides, the kynurenine production with MDA-MB-231 [2] is 0.923 ± 0.15.

Regarding `CC1=CCC(O)(C(C)C)CC1` (stereo unspecified) [Terpineol] (compound dose: 10 uM), the cell viability with MDA-MB-231 [1] is 0.969 ± 0.087. Besides, the kynurenine production in the assay with MDA-MB-231 [2] is 0.885 ± 0.087.

With `CC(=O)O[C@@H]1CC[C@@]2(C)[C@@H](CC[C@]3(C)[C@@H]2[C@H](O)C=C2[C@@H]4[C@@H](C)[C@H](C)CC[C@]4(C)CC[C@]23C)[C@@]1(C)C(=O)O` [3-O-Acetyl-11-hydroxy-beta-boswellic acid] (compound dose: 10 uM), the cell viability in the assay on MDA-MB-231 [1] was 0.8634 ± 0.0022. For the same compound, in the assay with MDA-MB-231 [2], the kynurenine production amounted to 0.988 ± 0.083.

As for `C=C1C(=O)O[C@@H]2CC(C)=C([C@@H](C)CCCOC(C)=O)[C@@H](O)[C@H]12` [Inulicin] (compound dose: 10 uM), the cell viability in the assay on MDA-MB-231 [1] came to 0.912 ± 0.096. Also, the kynurenine production in the assay on MDA-MB-231 [2] came to 1.16 ± 0.15.

Turning to `CCOC(=O)/C=C/c1ccccc1` [Ethyl cinnamate] (compound dose: 10 uM), the cell viability with MDA-MB-231 [1] was 0.988 ± 0.085. Besides, the kynurenine production with MDA-MB-231 [2] is 1.14 ± 0.11.

For `COC(=O)C1=CO[C@@H](O[C@@H]2O[C@H](CO)[C@@H](O)[C@H](O)[C@H]2O)[C@H]2[C@@H]1C(=O)C[C@@H]2C` [Verbenalin] (compound dose: 10 uM), the cell viability with MDA-MB-231 [1] worked out at 0.953 ± 0.052. Besides, the kynurenine production in the assay with MDA-MB-231 [2] is 0.834 ± 0.12.

For the compound `O=C(/C=C/c1ccc(O)c(O)c1)O[C@H](Cc1ccc(O)c(O)c1)C(=O)O` [Rosmarinic acid] (compound dose: 10 uM), in the assay with MDA-MB-231 [1], the cell viability turned out to be 1.11 ± 0.14. Further, the kynurenine production in the assay with MDA-MB-231 [2] amounted to 0.908 ± 0.18.

Take `C/C1=C\CCC2=C[C@@H](OC2=O)c2c(C)coc2C1` [Linderalactone] (compound dose: 10 uM): in the assay on MDA-MB-231 [1], the cell viability was 0.998. Further, the kynurenine production in the assay with MDA-MB-231 [2] came to 0.815 ± 0.018.

As to `C[C@@H]1C(=O)O[C@H]2C[C@@]34[C@H]5C[C@@H](C(C)(C)C)[C@]36[C@@H](OC(=O)[C@@H]6O)O[C@@]4(C(=O)O5)[C@]21O` [Ginkgolide A] (compound dose: 10 uM), the cell viability with MDA-MB-231 [1] amounted to 1.03 ± 0.13. Besides, the kynurenine production in the assay on MDA-MB-231 [2] was 1.2 ± 0.084.

For the compound `CC(C)c1ccc2c(c1)CC[C@H]1[C@](C)(C(=O)O)CCC[C@]21C` [Dehydroabietic acid] (compound dose: 10 uM), in the assay on MDA-MB-231 [1], the cell viability came out at 1.008 ± 0.0086. Besides, the kynurenine production with MDA-MB-231 [2] was 0.713 ± 0.23.

`C[C@@H]1O[C@@H](O[C@@H]2[C@@H](O)[C@H](O[C@H]3CC[C@]4(C)[C@H]5CC=C6[C@@H]7CC(C)(C)CC[C@]7(C(=O)O[C@@H]7O[C@H](CO)[C@@H](O)[C@H](O)[C@H]7O)CC[C@@]6(C)[C@]5(C)CC[C@H]4C3(C)C)O[C@H](C(=O)O)[C@H]2O)[C@H](O)[C@H](O)[C@H]1O` (compound dose: 10 uM): in the assay on MDA-MB-231 [1], the cell viability came to 0.941 ± 0.015. Further, the kynurenine production in the assay on MDA-MB-231 [2] worked out at 0.932 ± 0.11.

For `CC(=O)O[C@]12CCC(C(=O)O)=CC[C@]13CC[C@H]2[C@@](C)(/C=C/C=C(\C)C(=O)O)OC3=O` [Pseudolaric Acid C2] (compound dose: 10 uM), the cell viability in the assay with MDA-MB-231 [1] came to 1.017 ± 0.0098. In the assay on MDA-MB-231 [2], the kynurenine production turned out to be 0.728 ± 0.017.

Consider `CC(C)=CCC[C@](C)(O)[C@@H]1CC=C(C)CC1` [Levomenol] (compound dose: 10 uM), for which the cell viability with MDA-MB-231 [1] is 0.676 ± 0.54. Besides, the kynurenine production in the assay with MDA-MB-231 [2] was found to be 1.16 ± 0.056.

Turning to `C=C1C[C@@]23CC[C@H]4[C@@](C)(CCC[C@@]4(C)C(=O)O)[C@@H]2CC[C@@H]1C3` [Kaurenoic acid] (compound dose: 10 uM), the cell viability in the assay with MDA-MB-231 [1] turned out to be 1.006 ± 0.0069. The kynurenine production in the assay on MDA-MB-231 [2] is 0.878 ± 0.12.

As for `COC(=O)C1=CO[C@@H](O[C@@H]2O[C@H](CO[C@@H]3O[C@H](CO)[C@@H](O)[C@H](O)[C@H]3O)[C@@H](O)[C@H](O)[C@H]2O)[C@@H]2C(CO)=CC[C@H]12` [Genipin 1-β-D-gentiobioside] (compound dose: 10 uM), the cell viability with MDA-MB-231 [1] was 0.849 ± 0.014. In addition, the kynurenine production in the assay on MDA-MB-231 [2] was 0.718 ± 0.24.
